In the library only some 7.4% were active in any assay of this set; here they are far more common.
FLuc modulator: qHTS profiling assay for firefly luciferase inhibitor/activator using purifed enzyme and Km concentrations of substrates (counterscreen for miR-21 project). purified FLuc, Km substrates, luminescence inhibition. Potency, µM (titrated, usually from 57.5 µM), hits mostly inhibitors. 6.9% of 360,000 active. AID 588342, 2011; note: nearly all actives have a fitted effect of over 55% in size
Target sequence (P08659 whole entry, looked up): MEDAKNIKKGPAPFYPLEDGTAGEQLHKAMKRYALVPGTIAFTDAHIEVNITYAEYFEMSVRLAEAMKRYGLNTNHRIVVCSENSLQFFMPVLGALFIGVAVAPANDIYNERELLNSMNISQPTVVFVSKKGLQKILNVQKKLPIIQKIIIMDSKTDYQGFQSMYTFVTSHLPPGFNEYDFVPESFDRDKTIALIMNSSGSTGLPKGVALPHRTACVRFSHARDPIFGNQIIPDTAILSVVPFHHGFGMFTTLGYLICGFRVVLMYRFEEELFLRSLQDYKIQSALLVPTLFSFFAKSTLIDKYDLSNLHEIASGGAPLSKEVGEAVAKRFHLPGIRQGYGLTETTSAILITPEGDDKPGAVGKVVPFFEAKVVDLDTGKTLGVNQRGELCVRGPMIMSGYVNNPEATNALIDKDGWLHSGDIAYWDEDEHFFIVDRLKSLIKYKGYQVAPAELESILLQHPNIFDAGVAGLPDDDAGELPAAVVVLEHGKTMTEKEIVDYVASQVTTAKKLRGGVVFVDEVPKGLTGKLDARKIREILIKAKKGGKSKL
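Biochemical qHTS of compounds, final roughly 60 µM downward over six points, against 10 nM purified firefly luciferase using Km concentrations of substrates (10 uM D-luciferin, 10 uM ATP) in Tris acetate pH 7.5 buffer; luminescence output.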
NPC1 promoter act: qHTS Assay for NPC1 Promoter Activators | Huh7 NPC1 promoter luciferase reporter, 24 h | Potency, µM (top dose mostly 9.22 µM), actives largely listed as activators | 2.4% of 320,000 active; note: nearly all actives have a fitted effect of over 60% in size
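Stable NPC1-promoter luciferase Huh7 line; cpd (DMSO) 24 h, 37 °C, 5% CO2; Amplite luciferase reagent 10 min RT; luminescence readout. qHTS format.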
SMN2 splice enh: qHTS Assay for Enhancers of SMN2 Splice Variant Expression; HEK293 SMN2-luciferase splicing reporter, luminescence, 30-36 h; Potency, µM (series often up to 46.1 µM), most hits filed as activators; 2.8% of 210,000 active; note: nearly all actives have a fitted effect of over 55% in size
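qHTS luciferase splicing reporter: luminescence rises when SMN2 exon 7 is included in transfected HEK293 cells. Compound exposure lasted 30-36 h at 37C, with 4.5 mM final sodium butyrate as control, followed by a ONE-Glo read.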
ELG1 genotox: qHTS screen for small molecules that induce genotoxicity in human embryonic kidney (HEK293T) cells expressing luciferase-tagged ELG1; HEK293T ELG1-luciferase reporter, luminescence, 16 h; AID 504466, 2011; 1.3% of 330,000 active; Potency, µM (top dose mostly 46 µM), most hits filed as activators; note: nearly all actives have a fitted effect of over 60% in size
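16 hr compound incubation (37 °C, 5% CO2) of HEK293T cells carrying luciferase-tagged ELG1; luciferase then measured by ONE-Glo luminescence after 30 min at RT.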
Rab9 promoter act: qHTS Assay for Rab9 Promoter Activators; AID 485297, 2010; 2.8% of 320,000 active; Potency, µM (top dose mostly 9.22 µM), hits mostly activators; Huh7 Rab9 promoter-luciferase reporter, luminescence, 24 h; note: nearly all actives have a fitted effect of over 60% in size
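Luminescence from Amplite-detected luciferase (10 minutes, ambient) reports Rab9 promoter activation. Before that, stable Rab9-luciferase Huh7 cells (1500/well, reduced-serum OP-MEM I plus 10% FBS) were exposed to compound for 24 hours at 37C.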
Large screens that a line does not name were inactive. Calls come from the whole dose curve; as a rule, active = well fitted curve in the direction sought with a large enough effect; inconclusive = small, poorly fitted or top-dose-only effect, or another doubt; inactive = no such curve, though single readings can be large; an effect the other way counts as inactive or inconclusive.

O=C(Nc1ccnn1C1CCN(CCCC2CCCC2)CC1)c1ccccc1Cl	none (no result: SMN2 splice enh)
COc1cccc(NC(=O)c2ccccc2-c2nc(-c3ccc(Cl)cc3)no2)c1	FLuc modulator 13µM
CCc1cc2c(Sc3nc4ccccc4s3)ncnc2s1	FLuc modulator 11µM (no result: SMN2 splice enh)
C=C(C)CNC(=S)Nc1nc2c(cc1C(=O)OCC)CCCC2	FLuc modulator 13.5µM, NPC1 promoter act inconclusive, SMN2 splice enh 4.47µM, ELG1 genotox inconclusive, Rab9 promoter act inconclusive
C1=C(CCNc2ncnc3c2[nH]c2ccccc23)CCCC1	FLuc modulator 19µM
O=C(CSc1ncn[nH]1)Nc1ccc(OCc2ccccc2)cc1	FLuc modulator 17µM, SMN2 splice enh inconclusive, ELG1 genotox inconclusive, Rab9 promoter act inconclusive
Cc1ccc(CNc2nc3ccccc3s2)s1	FLuc modulator 0.338µM, NPC1 promoter act 0.355µM, SMN2 splice enh 1.26µM, ELG1 genotox inconclusive, Rab9 promoter act 0.355µM
COc1ccc(C(=O)c2sc3nc(-c4ccccc4)ccc3c2N)cc1	none
O=C(c1ccccc1)c1ccc2nc(-c3ccc(NC(=O)c4ccccc4F)cc3)[nH]c2c1	ELG1 genotox inconclusive
COc1ccc(-c2cc(C(=O)N3CCN(C(c4ccccc4)c4ccccc4)CC3)no2)cc1	none
COc1ccc(NC(=O)CSc2nc3c(oc4ccccc43)c(=O)n2Cc2ccco2)cc1Cl	none (no result: NPC1 promoter act, ELG1 genotox, Rab9 promoter act)
O=C(Nc1cccc([N+](=O)[O-])c1)c1ccc2c(c1)OCCO2	FLuc modulator 7.6µM, NPC1 promoter act 3.5µM, SMN2 splice enh 18µM, ELG1 genotox inconclusive, Rab9 promoter act inconclusive
CC(=O)Nc1ccc(-c2nc3cc(Cl)ccc3o2)cc1	FLuc modulator 1.3µM, NPC1 promoter act 0.5µM, ELG1 genotox 2.1µM, Rab9 promoter act 0.79µM (no result: SMN2 splice enh)
Nc1nc(Nc2cccc(C(F)(F)F)c2)sc1C(=O)c1ccccc1	none (no result: NPC1 promoter act, SMN2 splice enh, ELG1 genotox, Rab9 promoter act)
CN(C)c1ccc(NC(=O)c2ccc(COc3cccc(Cl)c3)o2)cc1	FLuc modulator 9.5µM, ELG1 genotox inconclusive
O=C(NCC1CCCO1)c1ccc(COc2ccccc2Br)cc1 (centres undefined)	FLuc modulator 24µM
Cn1ccnc1SCC(=O)c1cc2ccccc2o1	FLuc modulator 9.5µM, NPC1 promoter act inconclusive, ELG1 genotox inconclusive, Rab9 promoter act inconclusive
CC(C)Sc1nc(SCC(=O)NCc2ccco2)c2c3c(sc2n1)COC(C)(C)C3	FLuc modulator 9.53µM, ELG1 genotox inconclusive
COCCCNC(=O)C1CCCN(c2nn3cc(-c4ccc(C)cc4)nc3s2)C1 (centres undefined)	FLuc modulator 8.5µM (no result: NPC1 promoter act, SMN2 splice enh, ELG1 genotox, Rab9 promoter act)
O=C(O)CC(C(=O)O)N1C(=O)/C(=C/C=C/c2ccco2)SC1=S (centres undefined)	FLuc modulator 12µM (no result: SMN2 splice enh)
CCOC(=O)c1sc(Nc2ccc(F)cc2)nc1C	none
COc1ccccc1NCC(=O)N/N=C/C=C/c1ccccc1	FLuc modulator 27µM
Cc1ccnc(NC(=O)CNC(=O)c2ccc(C)s2)c1	FLuc modulator inconclusive, ELG1 genotox inconclusive (no result: SMN2 splice enh)
CNC(=O)[C@H](Cc1c[nH]c2ccccc12)NC(=O)[C@@H](CC(=O)NO)CC(C)C	none (no result: FLuc modulator, NPC1 promoter act, ELG1 genotox, Rab9 promoter act)
COc1cccc(C2c3c(oc4cc(C)cc(C)c4c3=O)C(=O)N2CCc2ccc(OC)c(OC)c2)c1 (centres undefined)	none (no result: NPC1 promoter act, ELG1 genotox, Rab9 promoter act)
CC1Cc2ccccc2N1C(=O)CN(C)CC(=O)Nc1ccc(F)cc1 (centres undefined)	none (no result: SMN2 splice enh)
c1cn2c(NC3CCCCC3)c(-c3ccc(SC4CCCCC4)cc3)nc2cn1	FLuc modulator inconclusive (no result: SMN2 splice enh)
O=C(O)c1ccc(N=NN2CCCCCC2)cc1	FLuc modulator 11µM, NPC1 promoter act inconclusive, SMN2 splice enh 4.5µM, Rab9 promoter act 0.32µM
COc1cc(/C=N/NC(=O)c2ccc(-n3cccc3)cc2)ccc1O	FLuc modulator 21µM
Cc1nc(CSc2nsc(/C=C/N(C)C)c2C#N)cs1	FLuc modulator 23.9µM
O=C(COC(=O)Cn1cnc2ccccc21)Nc1cc2c(cc1Cl)C(=O)c1ccccc1C2=O	FLuc modulator inconclusive, NPC1 promoter act 3.16µM, SMN2 splice enh 17.8µM, ELG1 genotox inconclusive, Rab9 promoter act 2.82µM
Cc1ccc(NC(=O)C2CCCN(S(=O)(=O)c3ccc(C)cc3)C2)cc1 (centres undefined)	none (no result: NPC1 promoter act, ELG1 genotox, Rab9 promoter act)
COc1ccc(NC(=O)c2ccc(-n3nc(C)cc3C)cc2)cc1OC	FLuc modulator 15µM
